Measurements: PubChem BioAssay (NCI)
Values joined by “and” are separate entries in the source; they are usually repeats but may differ in a detail not shown here. Equal values may be shown once. Compounds without any hit were thinned out: in the full panel of roughly 83,000, 20% have a hit.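 Step 1: grow cells in 96-well plates. Step 2: add test compound at a single concentration. Step 3: incubate 48 h. Step 4: record percent growth.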 Active and inactive are the calls of the source. The calls were made as follows: active = growth percent below 10; inactive = the rest.

System: HL-60(TB) leukemia
Experiment: NCI-60 one-dose screen, 48 h (100 = growth as untreated, 0 = no growth, -100 = all killed)
Conditions: 10 µM unless noted

| SMILES | growth |
| --- | --- |
| CCOC(=O)C(N=Nc1ccc(S(=O)(=O)N=C(N)N)cc1)C(C)=O (centres undefined) | 96.4% (inactive) |
| Cc1cccc(-c2ccccc2Oc2ccc3nnc(Cl)n3n2)c1 | 108% (inactive) |
| OCC1(CCCc2ccccc2)CCCN(c2nccc3ccccc23)C1 (centres undefined) | 22.7% (inactive) |
| Cc1ccc(C(=O)NN2C(=O)/C(=C/C=C/c3ccc([N+](=O)[O-])o3)SC2=S)cc1 | 2.23% (active) |
| COc1ccc(-c2nc3ccc(-c4nnc(SCc5ccccc5)o4)cc3[nH]2)cc1 | 16.3% (inactive) |
| CC[C@]12C=CCN3CC[C@@]4(c5cc(C#CCNc6ccc(C)c(Nc7nccc(-c8cccnc8)n7)c6)c(OC)cc5N(C)[C@H]4[C@@](O)(C(=O)OC)[C@@H]1OC(C)=O)C32 (some centres undefined) | 30.8% (inactive) |
| N/N=C(\N)c1c(N)nc(=S)[nH]c1-c1ccc(Cl)cc1Cl | 89.1% (inactive) |
| C#CCOc1ccc(/C=N/Nc2nc(-c3ccc(F)cc3)cs2)cc1OC | 25.2% (inactive) |
| CCOC(=O)C1=C(N)N(c2ccc(C)cc2)C2=C(C(=O)CC(C)(C)C2)C1c1ccccc1OC (centres undefined) | 98.9% (inactive) |
| Cc1ccc(C(=O)NNC(=O)CSc2nc3ccccc3c(=O)[nH]2)cc1 | 93.3% (inactive) |
| O=C1Nc2ccccc2/C1=C\c1ccc(OCC(=O)c2ccc(Br)cc2)cc1 | 40.4% (inactive) |
| COc1cc2cc(C(=O)N3C[C@@H](CCl)c4c3cc(OC(=O)N(CCC(=O)N3CCN(C)CC3)C3CCCCC3)c3ccccc43)[nH]c2c(OC)c1OC | -55.9% (active) |
| Clc1ccccc1Nc1nnc(-c2c[nH]c3ccccc23)o1 | -0.476% (active) |
| COc1cc(/C=C/C(=O)c2ccc(S(=O)(=O)NCCNc3nc(Nc4ccc(F)cc4)nc(N(C)C)n3)cc2)cc(OC)c1OC | -4.97% (active) |
| Nc1nc(Nc2ccc(Cl)cc2)nn1Cc1cccc(Br)c1 | 34.5% (inactive) |
| O=C(c1ccc(Cl)cc1)C1[C@H](c2ccc(Br)cc2)[C@@H](c2ccccc2)NC12C(=O)Nc1ccc(Cl)cc12 (some centres undefined) | -45.2% (active) |
| COc1cc2oc(-c3cccc(C(=O)Nc4ccc(Cl)cc4)c3)cc(=O)c2c(OCCNC(=O)CNC(=O)OC(C)(C)C)c1OC | 55.5% (inactive) |

| SMILES | growth |
| --- | --- |
| CC(C)(C)c1ccc(OCc2nc3ccccc3n2-c2cccc(N)c2)cc1 | 67.8% (inactive) and 98.6% (inactive) |
| COc1ccc([C@H]2C(C(=O)c3ccc(Cl)cc3)C3(N[C@@H]2c2ccccc2)C(=O)Nc2ccc(Cl)cc23)cc1 (some centres undefined) | 11.5% (inactive) |
| O=C(Nc1cccc(C(F)(F)F)c1)c1cncc(C#Cc2cnc3ccc(N4CCOCC4)nn23)c1 | -33% (active) |
| O=C(c1ccc(Cl)cc1)C1[C@H](c2ccccc2Cl)[C@@H](c2ccccc2)NC12C(=O)Nc1ccc(Br)cc12 (some centres undefined) | -43.7% (active) |
| O=C(CNc1nc(-c2ccccc2)cs1)Nc1ccc(Br)cc1 | -40.4% (active) |
| CCCCNc1ccc2c3c(cccc13)C(=O)N(NCC(O)COc1ccc3c(C)cc(=O)oc3c1)C2=O (centres undefined) | 100% (inactive) |
| COc1cc(/C=C/C(=O)c2nnn(-c3ccc(Cl)cc3)c2C)cc(OC)c1OC | -5.43% (active) |
| CN(C)c1nc(NCCNS(=O)(=O)c2ccc(C3=Nc4c(N)nc(N)nc4NC(c4ccc(Cl)cc4)C3)cc2)nc(N2CCOCC2)n1 (centres undefined) | 28.1% (inactive) |
| COc1ccc(/C=C/C(=O)c2ccc(OC)c(S(N)(=O)=O)c2)c(C(F)(F)F)c1 | 3.73% (active) |
| S=C(NCCc1ccccc1)Nc1ccc(OCc2nc3ccccc3[nH]2)cc1 | 100% (inactive) |
| COc1ccc(C(=O)CSc2nnc(-c3c[nH]c4ccccc34)n2-c2ccccc2)cc1 | 81.3% (inactive) |
| O=C(NO)c1ccc(CNC(=O)[C@H]2Cc3c([nH]c4ccccc34)[C@H](c3ccccc3)N2)cc1 | 0.371% (active) |
| O=C(NN1C(=O)/C(=C/C=C/c2ccc([N+](=O)[O-])o2)SC1=S)c1cccc(O)c1 | -2.32% (active) |
| Cc1ccc(/C=C/c2n(Cc3ccc4ccccc4c3)c3ccccc3[n+]2Cc2ccc3ccccc3c2)cc1 | -45.5% (active) |
| OCc1[nH]nc2cc(Nc3ncc4ccc(Br)c(OC5CCC(O)CC5)c4n3)ccc12 (centres undefined) | -40.1% (active) |
| CCOC(=O)/C(F)=C/C1CC1C1CCN(C(=O)OC(C)(C)C)CC1 (centres undefined) | 102% (inactive) |
| O=C(Cn1nc(-c2ccccc2)ccc1=O)N/N=C/c1ccc(N2CCOCC2)cc1 | 96.3% (inactive) |
